In PubChem BioAssay AID1018 (Sanford-Burnham Center for Chemical Genomics, 2008):
The campaign covered roughly 200,000 compounds. About 15 (0.007%) were called active. The full list was thinned out, with actives kept by preference. Unmarked numbers belong to inactive results. No stated cut-off is given here; in the data, active means displacement above about 50%; inactive means the rest.

The compounds below were run against E3 ubiquitin-protein ligase XIAP (Homo sapiens) (UniProt P98170) (assay: small molecules displacing peptide from XIAP – biochemical, IAP family, fluorescence polarization (AID 1018)). Conditions: XIAP BIR domain, at 20 µM, hits give high values.
E3 ubiquitin-protein ligase XIAP (Homo sapiens), sequence (P98170 whole entry, looked up, the tested form may be a part): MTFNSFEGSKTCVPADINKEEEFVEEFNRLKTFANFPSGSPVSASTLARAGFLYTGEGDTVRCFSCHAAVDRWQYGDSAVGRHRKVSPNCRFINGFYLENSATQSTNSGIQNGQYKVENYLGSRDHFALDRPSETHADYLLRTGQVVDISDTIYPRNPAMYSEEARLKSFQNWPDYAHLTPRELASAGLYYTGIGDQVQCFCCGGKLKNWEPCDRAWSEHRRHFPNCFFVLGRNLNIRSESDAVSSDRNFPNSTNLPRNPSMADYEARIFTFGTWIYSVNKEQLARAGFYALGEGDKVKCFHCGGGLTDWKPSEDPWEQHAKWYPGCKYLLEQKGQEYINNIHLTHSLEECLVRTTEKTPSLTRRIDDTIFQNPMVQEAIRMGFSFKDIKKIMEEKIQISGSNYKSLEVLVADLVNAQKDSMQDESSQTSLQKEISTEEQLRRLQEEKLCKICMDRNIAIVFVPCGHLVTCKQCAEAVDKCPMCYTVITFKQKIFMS
`Cc1nc(NCc2ccc3c(c2)OCO3)c2nnn(Cc3ccccc3)c2n1` gave a displacement of -8.1%.
Compound `O=C(NC1CCCC1)C(c1ccncc1)N(Cc1ccco1)C(=O)c1ccc(-c2ccccc2)[nH]1` (stereo unspecified) has a displacement of -0.5%.
`O=C(c1ccc2c(=O)n(C3CCCC3)c(=S)[nH]c2c1)N1CCN(C2CCCCC2)CC1` showed a displacement of -21.2%.
Compound `COc1cccc(C(=O)COc2cccc(NC(=O)c3cccc([N+](=O)[O-])c3)c2)c1` has a displacement of -1.9%.
`COC(=O)C(NNc1ccccc1C)(NC(=O)c1ccc(F)cc1)C(F)(F)F` (stereo unspecified) showed a displacement of -3.9%.
For `COc1ccc(CN2C(=O)c3cccnc3C2Nc2cc(Cl)ccc2OC)cc1` (stereo unspecified), the displacement was 63.8% (active).
In the case of `CCOC(=O)c1ccc(NC(=O)N2CCN(CCc3ccccc3)CC2)cc1`, the displacement is reported as -8.1%.
Compound `O=C(CN1CCc2ccccc2C1)Nc1ccc(F)cc1F` has a displacement of -0.5%.
`Cc1ccc(Cn2nnc3c(=O)[nH]c(C4CCN(S(=O)(=O)c5ccccc5)CC4)nc32)cc1` was tested, and the displacement was -5.4%.
In the case of `O=C(c1ccc(F)cc1)N1CCCCC(Sc2nnnn2-c2ccccc2)C1=O` (stereo unspecified), the displacement is reported as -21.1%.
`Cc1cccc(-c2n[nH]c(=S)n2-c2ccccc2)c1[N+](=O)[O-]` showed a displacement of -3.7%.
`CCC(Oc1ccccc1)C(=O)N1CC(C)CC(C)C1` (stereo unspecified) gave a displacement of 2.4%.
`CC(=O)Nc1cc(C)c(S(C)(=O)=O)c(C)c1` gave a displacement of -8.9%.
Compound `COc1ccc(NC(=O)c2cc(OC)c(OC)cc2OC)c(S(=O)(=O)N2CCOCC2)c1` has a displacement of -3.3%.
`N#Cc1nc(COc2ccccc2)oc1N1CCN(Cc2ccccc2)CC1` showed a displacement of 0.7%.
With `CCOC(=O)c1ccc(NC(=S)NCCCN2CCCCC2)cc1` the displacement was -4.4%.
`CCOC(=O)c1c(C)[nH]c(C)c1C(=O)CSc1nnc(-c2ccncc2)n1C` was tested, and the displacement was -0.3%.
`CC(C)Cn1c2c(c(O)c(C(=O)Nc3ccc(F)cc3)c1=O)CCCC2` gave a displacement of 0.5%.
`Cc1cc(NC(=O)COn2nnc3ccc(Cl)cc32)no1` gave a displacement of -5.1%.
Compound `S=c1[nH]nc(CN2CCCCC2)n1-c1ccc(Cl)cc1` has a displacement of -9.6%.
Compound `CCOc1ccccc1NC(=O)c1nc[nH]c1C(=O)Nc1ccccc1OCC` has a displacement of -4.1%.
Work on `CN(C)CCNC(=O)c1ccccc1` yielded a displacement of -5.4%.
For `COc1ccc(-c2nc(CC(=O)O)cs2)cc1OC`, the displacement was -0.6%.
Compound `Cc1ccc(NC(=O)COC(=O)c2ccc3c(c2)NC(=O)C2CCCN32)cc1` (stereo unspecified) has a displacement of -1.5%.
In the case of `COc1ccccc1NCCC#N`, the displacement is reported as -1.4%.
With `CCN1CCN(C(=S)Nc2cc(S(=O)(=O)N(CC)CC)ccc2C)CC1` the displacement was -2.7%.
`CCN1/C(=C/c2ccc3cc(C)ccc3[n+]2CC)Sc2ccccc21` was tested, and the displacement was -5.1%.
For `Cc1ccc(Cn2nnc3c(=O)[nH]c(C4CCN(S(=O)(=O)c5ccc(F)cc5)CC4)nc32)cc1`, the displacement was 63.3% (active).
With `CCOC(=O)N1CCN(c2cc(NCCC(=O)O)c3c4c(onc24)-c2ccccc2C3=O)CC1` the displacement was 67.3% (active).
`CCCNC(=O)C12CCC(C)(c3nc4cc(C)c(C)cc4nc31)C2(C)C` (stereo unspecified) showed a displacement of -3%.
`Cc1ccc2nc(C3CCCN(C(=S)Nc4ccccc4C)C3)[nH]c2c1` (stereo unspecified) gave a displacement of -10%.
With `O=C(CCCC(=O)OCC(Cl)=C(Cl)Cl)Nc1cccc(F)c1` the displacement was -3.5%.
With `Cc1ccccc1N(CC(=O)O)S(C)(=O)=O` the displacement was -4.6%.
Compound `Cc1ccc(C)c2[nH]c(=O)c(CN(Cc3ccco3)C(=S)NCC3CCCO3)cc12` (stereo unspecified) has a displacement of 0.3%.
With `Cc1ccc(N=N/C(=C\O)C(=O)c2ccc(Cl)cc2)cc1` the displacement was -7.5%.
`COc1ccc(N(CC(O)CN2CCCCC2)S(=O)(=O)c2ccc(C)cc2)cc1` (stereo unspecified) showed a displacement of -3.7%.
With `O=C(O)CCCc1nc(-c2ccc(Cl)cc2)no1` the displacement was 70.8% (active).
With `O=C(O)/C=C\C(=O)NCc1cccnc1` the displacement was -9.2%.
For `CC(C)(C)n1nnnc1C(c1ccncc1)N(Cc1ccccc1)Cc1ccco1` (stereo unspecified), the displacement was -4.2%.
Work on `O=C(NCCCO)c1ccc(CSc2nc3ccccc3[nH]2)cc1` yielded a displacement of -4%.
In the case of `CCOC(=O)N1CCN(c2cc(NCCO)c([N+](=O)[O-])c3nonc23)CC1`, the displacement is reported as -2.9%.
`COCCN1CCN(c2c3c(nc4cc(-c5cccc(F)c5)nn24)CCC3)CC1` gave a displacement of -10.3%.
In the case of `Cc1sc(N)c(C#N)c1C`, the displacement is reported as -1.2%.
`CCN(CC)CCN(C(=O)c1c(F)cccc1F)c1nc2cc(C)cc(C)c2s1` was tested, and the displacement was -3.6%.
With `Cc1ccc(NC(=O)c2ccc(-n3cncn3)c([N+](=O)[O-])c2)cc1` the displacement was -3.6%.
With `CN1CCN(CC(O)COC(c2ccccc2)c2ccccc2)CC1` (stereo unspecified) the displacement was -2.7%.
`CN(C)C(CNC(=O)Cc1cccc(C(F)(F)F)c1)c1ccco1` (stereo unspecified) showed a displacement of -10.8%.
`CC(=O)Nc1cccc(NC(=O)Nc2cccc(Cl)c2C)c1` showed a displacement of -2.6%.
For `CCCc1cc(=O)[nH]c(SCC(=O)N(CC)C2CCS(=O)(=O)C2)n1` (stereo unspecified), the displacement was -4.4%.
`CC(=C/c1ccc(C(C)C)cc1)/C=N/NC(=O)c1ccncc1` gave a displacement of -6.3%.
`O=C(COc1cccc(NC(=O)c2cccc([N+](=O)[O-])c2)c1)c1ccc(F)cc1` was tested, and the displacement was 59.8% (active).
For `CCc1ccc(C(=O)COC(=O)CNC(=O)c2ccc(N3C(=O)c4ccccc4C3=O)cc2)cc1`, the displacement was -2.7%.
`CCOC(=O)C1(CC2CC2)CCN(Cc2ccc(O)c(Cl)c2)CC1` gave a displacement of -4.8%.
`Cc1ccc(Sc2nc(C)cc(C)c2S(C)(=O)=O)cc1` showed a displacement of -4.9%.
`CCCCOC(=O)Nc1ccc(OC)cc1S(=O)(=O)N1CCOCC1` was tested, and the displacement was 58.7% (active).
`C=CC(=O)NCCCc1cc(C(C)(C)C)c(O)c(C(C)(C)C)c1` showed a displacement of -6.9%.
`CC(=O)OCCNc1cc(N2CCN(C)CC2)c2noc3c2c1C(=O)c1ccccc1-3` gave a displacement of -1.6%.
`Cc1ccc(NC(=O)c2cccc(Cl)c2)nc1` gave a displacement of -1.6%.
`Cc1ccc(S(=O)(=O)N2CCOCC2)cc1NC(=O)COC(=O)c1ccccc1OCc1c(C)noc1C` was tested, and the displacement was 0.2%.
Compound `Cc1ccc(CNC(=O)Cn2cc(C(F)(F)F)ccc2=O)cc1` has a displacement of -2.9%.
`CC1=C(C(=O)Nc2ccccc2)C(c2ccccc2[N+](=O)[O-])NC(=O)N1` (stereo unspecified) gave a displacement of -1.5%.
With `Cc1cc(F)ccc1N1CCC(N2CCN(C(C)C)C(CCO)C2)CC1` (stereo unspecified) the displacement was -1.1%.
In the case of `CCOc1cccc2cc(C(=O)N3CCc4ccccc43)c(=O)oc12`, the displacement is reported as -88.7%.
With `Cc1c(C(=O)C(=O)NCC2CCCO2)c2ccccc2n1C` (stereo unspecified) the displacement was -2.9%.
For `Cc1nn2cc(-c3ncc(C(F)(F)F)cc3Cl)cnc2c1Br`, the displacement was -5.1%.
In the case of `CC(C)CNC(=O)NC(=O)COc1ncnc2sccc12`, the displacement is reported as -1.4%.
Compound `Cc1ccc(C)c(NC(=S)N(C)CCO)c1` has a displacement of -3.7%.
`O=C(CN1CCOCC1)N1CCN(S(=O)(=O)c2ccccc2)C1c1ccccc1` (stereo unspecified) gave a displacement of -3.4%.
For `COc1ccccc1N(C)S(=O)(=O)c1ccc(C(=O)Nc2ccc3nc(C)sc3c2)cc1`, the displacement was 1.3%.
Compound `CCOC(=O)C1=C(C)NC(=NC)SC1c1ccccc1` (stereo unspecified) has a displacement of -5%.
For `N/C(=N\OC(=O)CCC1CCCC1)c1ccc([N+](=O)[O-])cc1`, the displacement was -1.2%.
`O=C(CNC(=O)c1ccc(N2C(=O)c3ccccc3C2=O)cc1)OCC(=O)c1ccccc1` was tested, and the displacement was -3.8%.
For `Cc1cc(C(=O)NCc2ccc(C(=O)O)o2)c(C)o1`, the displacement was -8.1%.
Work on `COCCNC(=O)NC(=O)COC(=O)c1ccc2[nH]c3c(c2c1)CCCC3` yielded a displacement of -1.1%.
Compound `O=C(Nc1ccccc1C(F)(F)F)NC1CCCCC1` has a displacement of -2.8%.
For `O=C(COC(=O)CCc1nc2ccccc2s1)Nc1cccc(S(=O)(=O)N2CCOCC2)c1`, the displacement was -5.8%.
With `CC1CN(CC(O)COC(c2ccccc2)c2ccccc2)CC(C)O1` (stereo unspecified) the displacement was -4.7%.
Compound `CCc1c(C)nc2c(Br)cccc2c1SCCC#N` has a displacement of -0.5%.
`O=C(/C=C/c1ccco1)NCC(=O)N/N=C/c1ccccc1[N+](=O)[O-]` showed a displacement of -3.9%.
Work on `O=C(COC(=O)c1cccc(S(=O)(=O)N2CCc3ccccc32)c1)Nc1ccc(Cl)cn1` yielded a displacement of -4.3%.
In the case of `O=C(O)CCc1nc(-c2ccc(Cl)cc2)no1`, the displacement is reported as -3.7%.
`CCOC(=O)c1c(-c2ccccc2)oc2ccc(O)c(CN3CCN(C)CC3)c12` showed a displacement of -5.2%.
For `CC(=O)C1C(c2cccc(F)c2)NC(=O)NC1(O)C(F)(F)F` (stereo unspecified), the displacement was 0%.
With `CCN1/C(=C/c2ccc3cc(C)ccc3[n+]2CC)Sc2cc(C)ccc21` the displacement was 1.8%.
With `CCC/C=N/NC(=O)c1ccc(F)cc1` the displacement was -5.5%.
In the case of `CC(C)(C)C1=C(C#N)C(c2ccncc2)C(C#N)=C(N)O1` (stereo unspecified), the displacement is reported as -0.4%.
For `CCCc1cc(-c2n[nH]c(=S)n2CC)cs1`, the displacement was -5.7%.
`C=CCSc1nnc(-c2ccccc2NC(=O)CC)c(=O)[nH]1` was tested, and the displacement was -1.1%.
Work on `O=C1NC2=C(CCc3ccccc32)C(c2ccccc2)N1` (stereo unspecified) yielded a displacement of -5.4%.
In the case of `Cn1c(=O)[nH]c(=O)c2c1nc(N1CCCCC1)n2CCSc1nc2ccccc2o1`, the displacement is reported as -3.9%.
Work on `O=[N+]([O-])c1c(NCCO)cc(N2CCC3(CC2)OCCO3)c2nonc12` yielded a displacement of -5.3%.
Work on `Cn1nccc1C(=O)Nn1cnnc1` yielded a displacement of 1.6%.
For `COC(=O)c1cc2c(-c3ccccc3)c(C)c3ccccn3c-2c1C(=O)OC`, the displacement was 26%.
For `CC(=O)NC1C(=O)N(CCc2ccccc2)c2ccccc21` (stereo unspecified), the displacement was 1.5%.
`COCCNC(=O)CCSCc1ccccc1F` showed a displacement of -1.3%.
For `c1ccc(Cn2nnc3c(NCc4ccc5c(c4)OCO5)nc(C4CC4)nc32)cc1`, the displacement was -10.8%.
